Measurements taken from ChEMBL document CHEMBL4513146, “CO-ADD screening of Karazin Kharkiv National University (Ukraine) compounds”.
Results with a measured potency or affinity are listed apart.

What was measured:
[1] = tested on: Klebsiella pneumoniae; conditions: Concentration 32 ug.mL-1;; ASSAY_TEST Inhibition of Bacterial Growth; detection method Absorption (OD600); MEDIA CAMHB; plate type 384well; NBS; CORNING #3640; time 18 hr
[2] = tested on: Candida albicans; conditions: Concentration 32 ug.mL-1; ASSAY_TEST Inhibition of Fungal Growth; detection method Absorption (OD530)
[3] = tested on: Cryptococcus neoformans; conditions: Concentration 32 ug.mL-1; ASSAY_TEST Inhibition of Fungal Growth; detection method Resazurin; Absorption (OD600-OD570); plate type 384well; NBS; CORNING #3640

`O=C(Cn1nc2c3cc(F)ccc3ncn2c1=O)Nc1ccc2c(c1)OCO2` gave an Inhibition [1] of 1.07%, an Inhibition [2] of 3.33% and an Inhibition [3] of -3.11%.
For `O=C(Cn1nc2c(Oc3ccccc3)nccn2c1=O)Nc1ccccc1F`, the Inhibition [1] was -3.78%, the Inhibition [2] was -2.47% and the Inhibition [3] was -4.07%.
In the case of `COc1cccc(-n2ccn3c(SCC(=O)NCc4ccc(Cl)cc4)nnc3c2=O)c1`, the Inhibition [1] is reported as 6.58%, the Inhibition [2] is reported as 0.82% and the Inhibition [3] is reported as -6.96%.
In the case of `CC(C)CCn1c(=O)c2sccc2n2c(=O)n(Cc3c(F)cccc3Cl)nc12`, the Inhibition [1] is reported as 12.18%, the Inhibition [2] is reported as 9.98% and the Inhibition [3] is reported as -27.55%.
`O=C(CSc1nnc2c(=O)n(-c3ccc(F)cc3)ccn12)NCC1CCCO1` (stereo not drawn) was tested, and the Inhibition [1] was 7.61%, the Inhibition [2] was 4.29% and the Inhibition [3] was -18.42%.
With `O=C(Cn1nc2c(SCc3ccc(Cl)cc3)nccn2c1=O)Nc1ccccc1F` the Inhibition [1] was 4.91%, the Inhibition [2] was 1.79% and the Inhibition [3] was -4.96%.
`CC1CCc2c(sc3ncn4c(=O)n(CC(=O)Nc5ccc6c(c5)CCC6)nc4c23)C1` (stereo not drawn) showed an Inhibition [1] of 13.08%, an Inhibition [2] of 4.62% and an Inhibition [3] of -27.54%.
For `Cc1ccc(Sc2nccn3c(=O)n(CC(=O)N4CCN(c5ccccc5)CC4)nc23)c(C)c1`, the Inhibition [1] was 2.5%, the Inhibition [2] was 3.52% and the Inhibition [3] was -7.85%.
In the case of `Cc1nnc2ccc(S(=O)(=O)N(Cc3cccc(Cl)c3)c3ccc(F)cc3)cn12`, the Inhibition [1] is reported as 8%, the Inhibition [2] is reported as 2.21% and the Inhibition [3] is reported as -6.34%.
For `COc1ccccc1N1CCN(C(=O)Cn2nc3c(Oc4ccc(C)cc4)nccn3c2=O)CC1`, the Inhibition [1] was 13.94%, the Inhibition [2] was 1.98% and the Inhibition [3] was -10.45%.
`Cc1ccc(NC(=O)Cn2nc3c(Oc4cccc(C)c4C)nccn3c2=O)c(Br)c1` showed an Inhibition [1] of 10.09%, an Inhibition [2] of -2.33% and an Inhibition [3] of -8.9%.
With `CCCn1c(=O)c2ccc(C(=O)NC3CCCCC3)cc2n2c(=O)n(CC#N)nc12` the Inhibition [1] was 5.71%, the Inhibition [2] was 1.88% and the Inhibition [3] was -10.2%.
In the case of `O=C(Cn1nc2ccc(SCc3ccc(Cl)cc3)nn2c1=O)Nc1cccc(F)c1`, the Inhibition [1] is reported as -5.89%, the Inhibition [2] is reported as 31.36% and the Inhibition [3] is reported as -11.95%.
For `CC(C)CCn1c(=O)c2ccc(C(=O)NC3CCCCC3)cc2n2c(=O)n(CC#N)nc12`, the Inhibition [1] was 4.36%, the Inhibition [2] was 4.75% and the Inhibition [3] was -17.66%.
With `COc1ccc(Cl)cc1NC(=O)CSc1nnc2c(=O)n(-c3ccc(C)c(C)c3)ccn12` the Inhibition [1] was 15.8%, the Inhibition [2] was 0.63% and the Inhibition [3] was -9.59%.
Work on `CCc1ccc(N(Cc2ccc(Cl)cc2)S(=O)(=O)c2cccn3c(C)nnc23)cc1` yielded an Inhibition [1] of -1.79%, an Inhibition [2] of 3.63% and an Inhibition [3] of -5.55%.
Molecule `CCCCOc1ccc(-c2cc3c4nnc(SCC(=O)Nc5ccc(F)cc5)n4ccn3n2)cc1` has an Inhibition [1] of 3.87%, an Inhibition [2] of -1.37% and an Inhibition [3] of -16.65%.
`C=Cc1ccc(CN(c2ccc(C(C)C)cc2)S(=O)(=O)c2cccn3c(C)nnc23)cc1` was tested, and the Inhibition [1] was 4.48%, the Inhibition [2] was 1.49% and the Inhibition [3] was -4.15%.
`Cc1cc(C)c(NC(=O)Cn2nc3c4cc(-c5ccc(C)c(C)c5)nn4ccn3c2=O)c(C)c1` was tested, and the Inhibition [1] was 5.52%, the Inhibition [2] was -0.89% and the Inhibition [3] was -17.51%.
`O=c1c2sccc2n2c(=O)n(Cc3ccc(Br)cc3)nc2n1Cc1cccs1` was tested, and the Inhibition [1] was -4.09%, the Inhibition [2] was 49.64% and the Inhibition [3] was -28.37%.
In the case of `COc1ccccc1-n1ccn2c(SCC(=O)N3CCN(c4ccccc4F)CC3)nnc2c1=O`, the Inhibition [1] is reported as 14.09%, the Inhibition [2] is reported as 3.15% and the Inhibition [3] is reported as -10.82%.
For `CCCn1c(=O)c2sccc2n2c(=O)n(CC(=O)c3ccc(OC)c(OC)c3)nc12`, the Inhibition [1] was 5.35%, the Inhibition [2] was -1.4% and the Inhibition [3] was -6.57%.
For `COc1cc(NC(=O)C(C)Sc2nnc3c(=O)n(-c4ccc(C)c(C)c4)ccn23)cc(OC)c1` (stereo not drawn), the Inhibition [1] was 1.23%, the Inhibition [2] was 2.85% and the Inhibition [3] was -8.2%.
`COc1cccc(CNC(=O)CSc2nnc3c(=O)n(-c4ccc(C)c(C)c4)ccn23)c1OC` gave an Inhibition [1] of 8.73%, an Inhibition [2] of 0.37% and an Inhibition [3] of -5.22%.
Molecule `CCN(C(=O)Cn1nc2cc(C)nc(Nc3ccc(C)c(F)c3)n2c1=O)c1ccccc1` has an Inhibition [1] of 13.32%, an Inhibition [2] of 0.56% and an Inhibition [3] of -6.91%.
`O=C(CSc1nnc2c(=O)n(-c3ccccc3)ccn12)Nc1ccc2c(c1)OCO2` showed an Inhibition [1] of 8.73%, an Inhibition [2] of 0.46% and an Inhibition [3] of -18.26%.
`C=Cc1ccc(CN(c2cccc(F)c2)S(=O)(=O)c2ccc3nnc(C)n3c2)cc1` showed an Inhibition [1] of 2.09%, an Inhibition [2] of 1.51% and an Inhibition [3] of -6.84%.
Work on `COc1ccc(NC(=O)C(C)Sc2nnc3c(=O)n(-c4cccc(OC)c4)ccn23)cc1` (stereo not drawn) yielded an Inhibition [1] of 4.86%, an Inhibition [2] of -0.02% and an Inhibition [3] of -10.81%.
For `CCOc1ccc(-n2ccn3c(SCC(=O)c4ccc(F)cc4)nnc3c2=O)cc1`, the Inhibition [1] was 1.88%, the Inhibition [2] was 2.02% and the Inhibition [3] was -5.27%.
For `COc1cc(NC(=O)Cn2nc3ccc(SC4CCCCC4)nn3c2=O)cc(OC)c1`, the Inhibition [1] was 6.28%, the Inhibition [2] was 4.08% and the Inhibition [3] was -40.43%.
In the case of `Cc1nnc2c(=O)n(CC(=O)Nc3ccc(F)cc3F)c3ccccc3n12`, the Inhibition [1] is reported as 12.43%, the Inhibition [2] is reported as -0.68% and the Inhibition [3] is reported as -30.11%.
`CCCN(C)c1nccn2c(=O)n(CC(=O)Nc3ccc(C#N)cc3)nc12` gave an Inhibition [1] of 16.62%, an Inhibition [2] of 0.92% and an Inhibition [3] of -9.74%.
`COc1ccc(-c2cc3c4nnc(SCC(=O)Nc5ccccc5C(F)(F)F)n4ccn3n2)cc1` gave an Inhibition [1] of 8.66%, an Inhibition [2] of 3.79% and an Inhibition [3] of -13.07%.
`O=S(=O)(c1ccc2nncn2c1)N(Cc1ccc(F)cc1)c1ccc(F)c(F)c1` showed an Inhibition [1] of 5.64%, an Inhibition [2] of 2.31% and an Inhibition [3] of -6.65%.
For `Cc1cc2nn(CC(=O)Nc3cc(F)cc(F)c3)c(=O)n2c(Nc2ccccc2C)n1`, the Inhibition [1] was 6.94%, the Inhibition [2] was 0.1% and the Inhibition [3] was -12.73%.
For `Cc1cc(NC(=O)CSc2nc3ccccc3n3cnnc23)ccc1Br`, the Inhibition [1] was 14.4%, the Inhibition [2] was 4.71% and the Inhibition [3] was -40.95%.
